Most compounds without a hit are left out; they make up all but 21% or so of the library.
Cycloheximide cs = affects cycloheximide protein synthesis inhibition readout, counter-screen | hit rate 12% among 300,000 | max response, % | cell reporter, cycloheximide protein synthesis inhibition counterscreen | AID 2314; in the data active = max response mostly above about 13%, no sharp cut-off; inactive = mostly below about 14%; note: read at 38.3 µM for the half of the compounds with a filed dose; 0% is about no effect
HCV inh = blocks hepatitis C virus; Huh7.5.1 HCVcc-Cre infection, luciferase reporter, 44 h; Potency, µM (titrated, usually from 41.8 µM), for the others: at the top dose activity change, negative = inhibition, hits mostly inhibitors; hit rate 3.4% among 340,000; note: potency is the fitted concentration of half-maximal effect; % is set by controls: 0 for no effect and ±100 for the full control effect
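After 44 h co-culture of compound, cells and HCVcc-Cre (~0.5 moi), substrate is added for 15 min at room temperature and luciferase measured over 15 sec. Cells were seeded at 1,000/well and pre-cultured 4 h.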
Pf growth 48h = P. falciparum growth inhibition at 48 hours (one generation); hit rate 5.9% among 310,000; Potency, µM (series often up to 28.7 µM), inactives show at the highest dose activity change, negative = inhibition, usual class: inhibitors; P. falciparum luciferase growth in erythrocytes, 48 h; AID 504832; note: potency is the fitted concentration of half-maximal effect; % is set by controls: 0 for no effect and ±100 for the full control effect
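Here the parasites carry a stable luciferase gene and grow inside erythrocytes in Albumax-based RPMI medium with compound for one erythrocytic cycle. Activity is scored as loss of luminescent signal.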
AMA1-RON2 inh = disrupts binding of P. falciparum AMA1 to RON2; AlphaScreen AMA1-biotinylated RON2 peptide binding; Potency, µM (series often up to 58.2 µM), without a hit: at the highest dose activity change, negative = inhibition, most hits filed as inhibitors; hit rate 0.2% among 360,000; AID 720542;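 note: potency is the fitted concentration of half-maximal effect; 0% = vehicle wells and -100% = peptide control; nearly all actives have a fitted effect of over 45% in size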
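AMA1 (3D7) with his tag at 25 nM final met compounds first, then biotinylated RON2 peptide at 25 nM; detection used donor plus acceptor beads, 10 µg/mL apiece, read by AlphaScreen after 30 min at room temperature.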
Shiga toxin inh = Shiga toxin inhibition; Vero cells, Shiga toxin protein synthesis inhibition reporter; hit rate 9.2% among 290,000; inhibition, % at 38.7 µM; in the data active = inhibition mostly above about 28%, no sharp cut-off; inactive = mostly below about 43%; note: 0% is about no effect
Pf growth 96h = inhibits malaria parasite growth, 96 h | hit rate 6.9% among 320,000 | Potency, µM (highest dose often 28.7 µM), inactives show at the top dose activity change, negative = inhibition, usual class: inhibitors | P. falciparum luciferase reporter growth, 96 h | AID 504834; note: potency is the fitted concentration of half-maximal effect; % is set by controls: 0 for no effect and ±100 for the full control effect
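Plates of compound plus infected erythrocytes (2% hematocrit, 0.05% parasitemia final) incubate 96 hours, 37 C, 5% CO2. Detection reagent added; reduced luminescence from the parasites' luciferase reporter flags inhibition.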
Numbers without * were called inactive; i = inactive; ? = inconclusive; · = no result shown; [ ] = dose if it differs, or a comment. Unless noted, calls come from the whole dose curve; as a rule, active = well fitted curve in the direction sought with a large enough effect; inconclusive = small, poorly fitted or top-dose-only effect, or another doubt; inactive = no such curve, though single readings can be large; an effect the other way counts as inactive or inconclusive.

SMILES | Cycloheximide cs | HCV inh | Pf growth 48h | AMA1-RON2 inh | Shiga toxin inh | Pf growth 96h
CCC(=O)Nc1sc(C(=O)OC)c(C)c1C(=O)OC | -5 | ? | 6% | 9% | 12 | 14%
CCCCN(C)C(=O)c1cccc(OC2CCN(CC(C)(C)C)CC2)c1 | 1 | -5% | ? | -4% | 27 | 13µM*
O=C(CSc1nc2ccccc2c(=O)[nH]1)N1CCOCC1 | -5 | 26% | 5% | -6% | -17 | ?
COc1cc2[nH]c3c(=O)n4c(nc3c2cc1OC)SCCC4 | 25* | ? | 102% | -3% | 31* | 3%
CNCCCOc1ccc(C(C)(C)c2ccccc2)cc1 | 19 | · | · | · | 11 | 9.3µM*
Cc1ccc(-c2cc(C(=O)N/N=C/c3cccnc3)c3ccccc3n2)cc1C | · | -12% | · | 65% | · | ·
S=C1NC(c2ccccc2)=CC(c2ccccc2)N1 (stereo unspecified) | 5 | -15% | 10µM* | 29% | -7 | ?
CCCCN(CCCNC(=O)CN1C(=O)COc2ccc(S(=O)(=O)N3CCC(C)CC3)cc21)Cc1ccccc1 | -4 | -1% | ? | -5% | -11 | ?
OC[C@@H]1CN(CCN2CCOCC2)C[C@H](n2cnc3c(Nc4ccccc4)ncnc32)O1 | · | · | · | -6% | · | ·
COc1ccccc1NC(=O)C(C)OC(=O)C1CC(=O)N(c2ccc3c(c2)OCCO3)C1 (stereo unspecified) | -1 | 12% | 1% | 25% | -2 | 62%
Nc1ccccc1C(=O)NC1CCCNC1=O (stereo unspecified) | · | 7% | · | 2% | · | ·
CO[C@H]1/C=C/O[C@@]2(C)Oc3c(C)c(O)c4c(O)c(c(C=NN5CCN(C)CC5)c(O)c4c3C2=O)NC(=O)/C(C)=C\C=C\[C@H](C)[C@H](O)[C@@H](C)[C@@H](O)[C@@H](C)[C@H](OC(C)=O)[C@@H]1C | · | 2% | 1.2µM* | -1% | · | ?
O=C(NCC1CCCCC1)c1csc([C@@H]2C[C@H](O)[C@@H](CO)O2)n1 | · | · | · | 8% | · | ·
Cc1ccccc1Cn1ccc(=NCc2ccccc2)cc1 | -2 | 26% | 0.74µM* | -3% | 2 | 0.33µM*
Cc1cnc(-c2nc3ccccc3n2C(C(=O)NC(C)(C)C)c2ccccc2)cn1 (stereo unspecified) | · | · | · | 10% | · | ·
CC(C)Oc1ccc(NC(=O)Oc2ccccc2)cc1 | 12 | 22% | 9% | 9% | 21 | 68%
Cc1cc(OCC(=O)NNC(=O)c2ccncc2)cc(C)c1Cl | -3 | 4% | ? | 119% | -9 | 10µM*
CCOCCCn1c(=S)[nH]c2cc(C(=O)NCCN(CC)CC)ccc2c1=O | -4 | 13µM* | ? | 8% | 27 | ?
Cc1ccc(N(CC(=O)NC2CCCCC2C)S(=O)(=O)c2c(C)noc2C)cc1 (stereo unspecified) | 1 | 17% | ? | 14% | -6 | 9.3µM*
C/C(N)=C(/C#N)C(=O)COC(=O)c1ccccc1Cc1ccccc1 | 18* | ? | -17% | -3% | 22 | 4%
COc1ccc2oc(-c3ccccc3)c(C(N)=O)c2c1 | 28* | -19% | 30% | -1% | 34 | 29%
NNC(=O)[C@H](Cc1ccccc1)NC(=O)NCCc1ccccc1 | -7 | 3% | -1% | 69% | -7 | 4%
COc1ccc(-c2cc(C3C4C=CCC(C)C4C(=O)N3Cc3ccccc3)ccc2F)cc1 (stereo unspecified) | 14 | · | · | · | 8 | ·
CCCn1c(=O)c2c(nc3n2CCN3Cc2ccco2)n(C)c1=O | 1 | -19% | -17% | 0% | 15 | 6%
Cc1nnc(N2C(=O)C(O)=C(C(=O)c3ccco3)C2c2ccc(C(C)(C)C)cc2)s1 (stereo unspecified) | 12* | 18% | 26% | -3% | 21 | 43%
SMILES | Cycloheximide cs | HCV inh | Pf growth 48h | AMA1-RON2 inh | Shiga toxin inh | Pf growth 96h
N#CC1=C(N)Oc2cc(O)ccc2C1c1ccc(Br)s1 (stereo unspecified) | -2 | 10% | 1% | 2% | -7 | 11%
CCCC(=O)N1CCc2cc(-c3nc(N)sc3C)ccc21 | 49* | -23% | 108% | 32% | 79* | 84%
O=C(COC(=O)c1cccc(S(=O)(=O)N2CCOCC2)c1)c1ccccc1 | 40* | 7% | 15% | -1% | 100* | ?
CCOC(=O)Cc1csc(-n2sc3ccccc3c2=O)n1 | 38* | -4% | · | 63% | 33 | ·
Cc1ccc(N=c2c([N+](=O)[O-])nn(-c3ccc(Cl)cc3)n2O)cc1C | 18 | 11% | 12µM* | -15% | 26 | 0.83µM*
O=C(Nc1cccc(Cl)c1)NC1CC2CCC1C2 (stereo unspecified) | 23* | 0% | 3% | -3% | · | -19%
Cc1ccccc1CN1CCN(C(C)C(=O)NNC(=O)c2ccc(F)cc2)CC1 (stereo unspecified) | · | 5% | -14% | 70% | · | ?
CC(=O)Nc1ccc(S(=O)(=O)N2CCN(CC3CC4C=CC3C4)CC2)cc1 (stereo unspecified) | -1 | 1% | ? | ? | 12 | -5%
CCCn1c(=S)[nH]c2sc3c(c2c1=O)CCCC3 | -6 | -3% | 17% | 62% | 15 | -1%
COc1ccc(C(=O)COC(=O)c2ccc3c(c2)OCO3)c(OC)c1 | · | 3% | 60% | 10% | · | 38%
Cc1c(C(=O)N(Cc2cccc(Br)c2)C2CCS(=O)(=O)C2)oc2ccccc12 (stereo unspecified) | -10 | ? | ? | -5% | -6 | 13µM*
COCC(C)n1c(-c2ccc3c(c2)NC(=O)CO3)csc1=Nc1ccc(OC(F)F)cc1 (stereo unspecified) | 9 | 10µM* | · | ? | -23 | ?
COc1cccc(C(=O)Nc2cc(S(=O)(=O)N3CCOCC3)ccc2N2CCOCC2)c1 | · | -13% | · | 0% | · | ·
CCCCN(CCCC)Cc1cc(=O)oc2ccccc12 | · | · | · | 0% | · | ·
O=C(COC(=O)c1cccc(S(=O)(=O)N2CCOCC2)c1)NCc1ccccc1 | · | 5% | · | 3% | · | ·
C#C[C@]1(O)CC[C@H]2[C@@H]3CCC4=Cc5nc6nc7ccccc7n6cc5C[C@]4(C)[C@H]3CC[C@@]21C | · | ? | 3.7µM* | 31% | · | 5.2µM*
CC(Sc1nnc(C2CC2)n1C1CC1)C(=O)Nc1cccc(S(=O)(=O)N2CCOCC2)c1 (stereo unspecified) | · | 8% | -24% | 0% | · | -17%
Cc1cc(C)c(C(=O)/C=C/c2ccc3c(c2)OCO3)c(=O)[nH]1 | 3 | ? | 0% | -18% | 15 | 69%
CN(C(=O)CC1C(=O)NCCN1Cc1cccc(F)c1F)C1CC(C)(C)NC(C)(C)C1 (stereo unspecified) | -2 | 19% | 37% | -5% | 12 | ?
COCc1cc(CNC(=O)C2CCC(=O)N(Cc3cccc(OC)c3)C2)[nH]n1 (stereo unspecified) | 1 | 13% | 9% | 3% | -3 | -4%
Cc1ccnc(NC(=O)c2ccc([N+](=O)[O-])o2)c1 | 68* | ? | 3% | -12% | 133* | ?
COCCCNC(=O)/C(C#N)=C1\N=C(NC(=O)c2cccs2)c2ccccc21 | 18* | -23% | 6% | 26% | 6 | 30%
Nc1nc(N)nc(-c2cc([N+](=O)[O-])ccc2O)n1 | · | -17% | -17% | 68% | · | 2.1µM*

Screening results: PubChem, National Center for Advancing Translational Sciences (NCATS)
